Measured values from the supplement of paper PMC10338343.
± gives the standard deviation.

System: MILI (PIWIL2) piRISC loaded with piRNA #1 (26 nt)
Experiment: pre-steady-state target cleavage rate (min^-1); guide: piRNA #1 5'p-UGAGGUAGUAGGUUGUAUAGUAUCCA; MIWI and MILI are mouse PIWI proteins and EfPiwi is from a freshwater sponge; tags in brackets are library labels; higher = faster piRNA-guided slicing of the target
Conditions: auxiliary factor: 500 nM mouse GTSF1
Method: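 Cleave-'n-Seq: a library of target RNAs (target site embedded in constant flanks, ACAGCATTCCGCGTTAGTGATATCCG... 5' flank; DNA-blocked outside the site) at 0.1 nM was incubated with 1 nM active mouse MILI or MIWI piRISC (synthetic 5'-monophosphorylated piRNA guide) with or without 500 nM mouse GTSF1 at 33 °C for 1 min to 16 h. Uncleaved targets were sequenced and normalised to non-target controls, and the pooled three trials were fitted to a burst-and-steady-state model to give the pre-steady-state cleavage rate (min^-1; k3 is constrained to at most 1e-4). Sequence is the target site only; target names encode pairing extent (gX:gY) and contiguous / 1-mismatch / 2-mismatch / bulge geometry. Fits with R² ≤ 0 are excluded.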

Sequence | pre-steady-state target cleavage rate
GGAGACCAUACUAUUCAACCUUCUACCUCA | 0.00695 ± 0.0026
GGAGAGGAUACUAAACAACCUAGUACCUCA | 0.00823 ± 0.004
GGAGACCUAUGUAUACUACCUUCUACCUCA | 0.00348 ± 0.0016
GGAGAGGAUACAUAACAACCUACUACCUCA | 0.123 ± 0.011
GGAGACGAUAGUAUACAACCUACUAGCUCA | 0.0976 ± 0.021
GGAGACCUAUGUAUACUACGUACUACCUCA | 0.00798 ± 0.0023
GGAGACCUUACAAUACAACGUACUACCUCA | 0.0135 ± 0.0052
GGAGAGGAUACUAUACACCCUACUACCUCA | 0.122 ± 0.015
GGAGAGGAUACUAUAUAACCUACUACCUCA | 0.167 ± 0.01
GGAGACGAUACUAUACAACCUACUAGCUGA | 0.0101 ± 0.0055
GGAGUGGAUACUAUACAACCUAACUACCUCA | 0.0255 ± 0.0041
GGAGACGAUACAAUACAACCUACUACCACA | 0.204 ± 0.019
GGAGACGAUACUUUUCAACCUACUACCUCA | 0.171 ± 0.011
GGAGACCUAACUAAACAACCUACUAGCUCA | 0.0613 ± 0.018
GGAGACCAUACUAUUCAUCCUACUACCUCA | 0.271 ± 0.019
GGAGACCUAUGUAUACAACCUACAACCUCA | 0.0609 ± 0.0082
GGAGUAGAUACUAUACAACCUACUACCUCA | 0.186 ± 0.0093
GGAGACCAAACUAUACAACCUACUACCACA | 0.118 ± 0.028
GGAGACCUUACUAUACAACCUAGUACCACA | 0.00907 ± 0.0036
GGAGACCUAUGAAUACAUCCUACUACGUCA | 0.00336 ± 0.0019

Sequence | pre-steady-state target cleavage rate
GGAGACCUAUCUAUACAACCUUCUACCUCA | 0.00553 ± 0.0024
GGAGACCUUACUAUACAACCAUACUACCUCA | 0.0055 ± 0.0037
GGAGACCUUACUAAACAACCUACUACCUGA | 0.0914 ± 0.017
GGAGACCUAUGUAUACAACCUCCUACCUCA | 0.0161 ± 0.0038
GGAGACCUUACUAACAACCUACUACCUCA | 0.0824 ± 0.016
GGAGACCUUACUAUACAACCUACUGCCUCA | 0.0872 ± 0.011
GGAGACCUAACUAUUCAACCUACUACCUGA | 0.0858 ± 0.03
GGAGUGGAUACUAUACAAGCUACUACCUCA | 0.233 ± 0.013
GGAGACGCUACUAUACAACCUACUACCUCA | 0.228 ± 0.019
GGAGACCUAUGAAUACAACCUACUACCCUCA | 0.00533 ± 0.0019
GGAGACGAUACUAUACAACCUACUACCUACA | 0.178 ± 0.013
GGAGACCAUACUAUACAACGUACAACCUCA | 0.0214 ± 0.0035
GGAGACGAUACUAUACCACCUACUACCUCA | 0.168 ± 0.015
GGAGUGGAUACUAUACUACCUUCUACCUCA | 0.0207 ± 0.0034
GGAGAGGAUACUAUACAACCUACUACGCUCA | 0.0912 ± 0.013
GGAGACCUUACUAUACAACCUACUACCUAA | 0.154 ± 0.019
GGAGAGGAUACUAUACAACCAUCUACCUCA | 0.00516 ± 0.0022
GGAGACCUAUGAUAACAACCUACGACCUCA | 0.0039 ± 0.0025
GGAGACCUAUGAUUAACAACCUACUACCUCA | 0.00416 ± 0.0022
GGAGACCAUACUAUUACAACCUACUACCUCA | 0.161 ± 0.013
